# Bioassay records as filed in PubChem.
# Compounds with a hit are over-represented: about 1% of the library has one in this group of screens.
# L3MBTL1 inh: inhibitors of human L3MBTL1 | Potency, µM (doses to about 57.1 µM), without a hit: at the top dose activity, negative = inhibition, usual class: inhibitors | AID 485360 | 230,000 tested, 0.66% active | AlphaScreen L3MBTL1–H3K9me1 peptide binding | Q9Y468; further: nearly all actives have a fitted effect of over 60% in size
# Target sequence (Q9Y468 whole entry, looked up): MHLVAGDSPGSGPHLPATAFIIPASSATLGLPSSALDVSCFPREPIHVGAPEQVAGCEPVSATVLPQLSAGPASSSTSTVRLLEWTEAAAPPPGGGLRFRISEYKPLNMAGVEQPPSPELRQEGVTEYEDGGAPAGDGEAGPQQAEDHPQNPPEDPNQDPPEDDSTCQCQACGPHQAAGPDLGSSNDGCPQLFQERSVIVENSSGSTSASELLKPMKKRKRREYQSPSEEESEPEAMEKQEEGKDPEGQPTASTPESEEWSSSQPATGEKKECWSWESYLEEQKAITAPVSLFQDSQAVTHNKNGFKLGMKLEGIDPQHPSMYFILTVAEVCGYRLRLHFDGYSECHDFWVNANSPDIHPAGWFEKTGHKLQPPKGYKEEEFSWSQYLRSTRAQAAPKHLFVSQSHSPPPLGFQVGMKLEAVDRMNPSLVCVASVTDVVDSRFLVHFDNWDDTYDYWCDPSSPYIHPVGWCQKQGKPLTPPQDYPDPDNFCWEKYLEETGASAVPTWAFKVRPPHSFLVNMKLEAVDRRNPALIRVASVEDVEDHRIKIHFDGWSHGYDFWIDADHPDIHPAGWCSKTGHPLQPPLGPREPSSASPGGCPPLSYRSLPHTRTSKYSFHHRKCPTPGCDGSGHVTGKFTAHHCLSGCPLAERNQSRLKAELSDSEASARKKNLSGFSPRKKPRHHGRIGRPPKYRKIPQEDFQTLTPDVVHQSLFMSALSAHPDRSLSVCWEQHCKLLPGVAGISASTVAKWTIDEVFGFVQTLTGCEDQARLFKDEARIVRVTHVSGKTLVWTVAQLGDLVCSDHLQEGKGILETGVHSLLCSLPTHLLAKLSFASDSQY
#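 Displacement of a biotinylated histone H3(1-15) peptide monomethylated at Lys9 (75 nM) from L3MBTL1 (50 nM) was measured by AlphaScreen after a 30 min room-temperature compound incubation; cefsulodin titration served as intraplate control.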
# FEN1 inh: human FEN1 inhibition. AID 588795. Potency, µM (titrated, usually from 114 µM), inactives show top-dose activity change, negative = inhibition, usual class: inhibitors. Recombinant FEN1 flap cleavage, fluorescence, 15 min. 390,000 tested, 0.35% active. P39748; further: nearly all actives have a fitted effect of over 65% in size
#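 Quantitative HTS format: each compound was titrated, incubated with 10 nM nuclease for 15 min at room temperature, then challenged with flap substrate at 50 nM final. Signal change over 15 min gave concentration–effect curves.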
# RECQ1 helicase: blocks DNA unwinding by human RECQ1; RECQ1 DNA unwinding, red fluorescence kinetic read; P46063; Potency, µM (series often up to 57.3 µM), for the others: at the top dose activity, negative = inhibition, actives largely listed as inhibitors; 240,000 tested, 0.54% active; AID 2549;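 further: plate controls were vehicle for no effect and no enzyme for full effect; nearly all actives have a fitted effect of over 30% in size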
#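 50 nM RECQ1T1 preincubated 15 min with compound in Tris pH 8.0 buffer with MgCl2, DTT, Tween-20 and 2.5 ug/ml poly(dI-dC); started with 200 nM TAMRA/BHQ-2 forked duplex and 2 mM ATP. Unwinding read as fluorescence (525/598 nm), two reads 2 h apart.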
# BLM inh: inhibitors of human Bloom syndrome helicase BLM. Potency, µM (highest dose often 56.1 µM), for inactives: top-dose activity change, negative = inhibition, most hits filed as inhibitors. P54132. recombinant BLM DNA unwinding, fluorescence dequenching. 350,000 tested, 0.2% active;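 further: plate controls were vehicle for no effect and no enzyme for full effect; nearly all actives have a fitted effect of over 35% in size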
# WRN inhibitor: WRN helicase (human) inhibition; WRN helicase unwinding, fluorescent forked duplex, kinetic; Potency, µM (titrated, usually from 114 µM), for inactives: top-dose activity change, negative = inhibition, actives largely listed as inhibitors; 360,000 tested, 0.46% active; further: nearly all actives have a fitted effect of over 55% in size
#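 Kinetic fluorescence helicase assay: unwinding of a quenched forked DNA duplex (100 nM final) with 2 mM ATP final raises red fluorescence (525/598 nm). Compounds sat 15 min at room temperature with 20 nM WRN beforehand.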
# APE1 inh: blocks human APE1 abasic DNA cleavage. AID 2517. recombinant APE1, TAMRA/BHQ-2 abasic DNA cleavage fluorescence. 350,000 tested, 0.35% active. Potency, µM (doses to about 65.8 µM), inactives show at the top dose activity change, negative = inhibition, hits mostly inhibitors;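 further: plate controls were vehicle for no effect and reference inhibitor for full effect; nearly all actives have a fitted effect of over 55% in size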
#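 Incision of a quenched TAMRA/BHQ-2 THF abasic-site duplex (50 nM) by 0.75 nM APE1, after 15 min compound preincubation, measured as fluorescence increase over three 60 s reads. Values normalized to buffer, DMSO and NSC13755 control wells.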
# Starred values were filed as active, the others as inactive; i = inactive; u = inconclusive; x = no result shown; ! = repeats disagree; [ ] = dose if it differs, or a comment. The call rests on the fitted dose curve; in most records, active means well fitted curve in the direction sought with a large enough effect; inconclusive means small, poorly fitted or top-dose-only effect, or another doubt; inactive means no such curve, though single readings can be large; an effect the other way counts as inactive or inconclusive. Unless noted, on the % scale 0 is the no-effect control and ±100 the full control effect; potency means the concentration at half of the fitted maximal effect.
SMILES,L3MBTL1 inh,FEN1 inh,RECQ1 helicase,BLM inh,WRN inhibitor,APE1 inh
Cc1ccn2cc(-c3ccc(O)c(O)c3)nc2c1,x,-17%,x,-19%,45µM*,-16%
OC(C[n+]1c(Cl)ccc2ccccc21)c1ccccc1 (stereo not given),x,13%,x,x,x,x
COc1ccc2cc3[n+](cc2c1O)CCc1cc2c(cc1-3)OCO2,x,x,x,x,50µM*,x
CCC(C)Sc1ccc([C@@H]2[C@H]3C(=O)N(CC)C(=O)[C@H]3[C@]3(C(=O)OC)CCCCN23)cc1 (stereo not given in full),1%,u,x,x,-12%,-5%
CC1(C)SC2[C@@H](N=CN3CCCCCC3)C(=O)N2[C@H]1C(=O)O (stereo not given in full),x,x,x,-4%,x,x
CC1(C)CC(=O)C=C(NCc2cccc(C(F)(F)F)c2)C1,6%,4%,i,-3%,6%,4%
CC(NS(=O)(=O)c1ccc2[nH]c(=O)[nH]c2c1)c1ccc(F)cc1 (stereo not given),x,x,x,x,4%,x
Cc1ccn2c(Nc3ccc4c(c3)OCO4)c(-c3ccccn3)nc2c1,8.9µM*,u,2%,-9%,-23%,13%
COc1ccc(S(=O)(=O)Cc2ccc(C(=O)N3CCN(Cc4ccccc4)CC3)o2)cc1,-5%,-5%,i,0%,1%,-8%
S=c1[nH]nc(-c2n[nH]c3c2CCC3)n1/N=C/C=C/c1ccco1,28µM*,-26%,13µM*,-7%,u,u
O=[N+]([O-])c1cccnc1S(=O)(=O)c1ccccc1,x,12%,x,0%,-29%,41%
Cc1ccc(C)c(CN2C(=O)C3CCCN3c3ccc(S(=O)(=O)N4CCOCC4)cc32)c1 (stereo not given),-3%,x,-6%,-6%,x,-3%
C=CCN1C(=O)/C(=C/c2ccc(OC(C)=O)c(OCC)c2[N+](=O)[O-])SC1=S,40µM*,-20%,i,-4%,-34%,-1%
O=C(NN=C1CCCC1)c1cc(O)cc(O)c1,x,-26%,x,-7%,-33%,11µM*
CCOC(=O)c1cccc(NC(=O)CSc2ncc3c(n2)-c2ccccc2N(C)S3(=O)=O)c1,x,8%,x,-2%,x,x
Cc1ccc(/C=c2/sc3nnc(-c4ccccc4Cl)n3c2=O)o1,u,-9%,-15%,u,u,u
Cc1cc(C(=O)NCCc2ccc(Cl)cc2)c2c(C)nn(-c3ccccc3)c2n1,x,21%,x,-1%,x,x
O=C1NC[C@H](Cc2ccc(O)cc2)N(C[C@@H]2CCCN2C[C@H](Cc2ccccc2)N2C[C@H](Cc3ccc(O)cc3)N(CC3CCCCCC3)C(=O)C2=O)C1=O,x,x,x,x,-2%,x
CCCCCCCCCC[n+]1ccc(/C=C/c2c[nH]c3ccccc23)c2ccccc21,x,45µM*,x,x,x,x
CC(=O)N=c1sc2nc3ccccc3nc2n1N(C(C)=O)C(C)=O,x,79µM*,i,-5%,7%[11.6 µM],u
O=C(Cc1ccccc1)Nc1ccccc1C(=O)O,x,8%,6%,-2%,3%,26%
O=C(NCCC1=CCCCC1)C(=O)NCc1ccccc1,-17%,-1%,-1%,-1%,6%,-4%
CCN(CC(=O)Nc1c(C(=O)OC)[nH]c2ccccc12)c1ccc2c(c1)OCO2,25µM*,-24%,0%,6%,-14%,-1%
COc1cc(NCCCCCCN)c2ncccc2c1OC,x,u,x,x,50µM*,x
CCOc1ccc(NC(=O)Cn2sc3nc(C)cc(C)c3c2=O)cc1,-4%,89µM*,-6%,-1%,20µM*,2%
SMILES,L3MBTL1 inh,FEN1 inh,RECQ1 helicase,BLM inh,WRN inhibitor,APE1 inh
CC(C)(C)[C@H]1COC(=O)[C@H](NC(=O)OCC2c3ccccc3-c3ccccc32)C/C=C\C[C@@H](CC(=O)N[C@@H](CO)Cc2ccccc2)C(=O)N1,4%,-8%,x,x,-8%,24µM*
CC1CCC(NC(=O)CSc2nnnn2C)CC1 (stereo not given),3%,-10%,x,x,3%,-1%
CSc1ccc(CN2C(=O)C(F)(F)Oc3c(C(C)=O)cccc32)cc1,x,x,x,x,-7%,x
CC(=O)c1cc(C(=O)Nc2cc(C)cc(C)c2)c2ccccn12,x,-4%,x,-9%,x,x
Cc1nnsc1C(=O)N/N=C/c1ccc2ccccc2c1O,2µM*,-9%,-2%,-3%,-22%,1%
N#C/C(=C\c1cccs1)c1nc2ccccc2[nH]1,10%,-10%,-1%,-5%,-6%,-2%
COCCCN(C(=O)c1ccco1)c1nc(-c2cc(OC)ccc2OC)cs1,-4%,-16%,-8%,-7%,-8%,-4%
S=c1[nH]nc(-c2ccccn2)n1/N=C/c1c(Cl)cccc1Cl,20µM*,5%,1%,0%,-24%,7%
O=C(NCC1COc2ccccc2O1)c1cccc(S(=O)(=O)N2CCN(c3ccccc3)CC2)c1 (stereo not given),-1%,-7%,x,x,-5%,2%
COc1cccc(/C=N/Nc2snc(SC)c2C#N)c1O,-8%,-16%,-5%,-30%,50µM*,-3%
CC(=O)Nc1ccc(NC(=O)c2csnn2)cc1,x,17%,x,-4%,x,x
Cc1ccnc2c1ccc1cccnc12,3.5µM*,u,x,x,-13%,1%
Nc1cc2nsnc2cc1Br,16µM*,u,u,4µM*,u,u
CN(C)CCNC(=O)c1cccc2ccc(-c3ccc(-c4ccccc4)cc3)nc12,x,u,x,x,45%,x
CC(=O)Nc1ccc(NC(=S)NC(=O)/C=C/c2ccco2)cc1,2%[2.29 µM],50µM*,x,-11%,u,0%
CCOc1cc(/C=C2\SC(=S)N(Nc3ccccc3)C2=O)ccc1O,u,u,25µM*,-22%,18µM*,u
CN(C)c1ccc(/C=C/c2ccnc3c2ccc2ccccc23)cc1,x,-3%,x,x,x,x
CN(C)c1ccc(C=c2c3ccccc3n3c2cc(-c2ccccc2)[n+]3C)cc1,x,8.9µM*,x,x,u,x
COC(=O)c1ccccc1NC1=C/C(=N\S(=O)(=O)c2ccc(C(=O)O)cc2)c2ccccc2C1=O,x,20µM*,x,20µM*,u,u
COc1ccc(OC)c(CNC(=O)C2COc3ccccc3C2)c1 (stereo not given),x,14%,x,-5%,x,x
C[N+](C)(C)c1ccc(/C=C2\C=Cc3ccccc32)cc1,x,35µM*,x,x,x,x
O=C(N/N=C/c1ccc([N+](=O)[O-])o1)c1sc2ccccc2c1Cl,x,40µM*,i,-9%,-20%,1%
